Bioassay records deposited in PubChem by several laboratories.
3CLpro inhibitor: SARS-CoV 3CLpro protease inhibitors, primary screen, biochemical, quenched FRET; inhibition, % at 6 µM; recombinant SARS-CoV 3CLpro, quenched FRET peptide cleavage; 290,000 compounds, 0.14% hits; in the data active = inhibition above about 12%
MazEF act: activators of E. coli MazEF toxin-antitoxin RNase, primary screen, biochemical, fluorescence, uHTS; Endoribonuclease toxin MazF (Escherichia coli (strain K12)), P0AE70; FAM/BHQ RNA-DNA oligo cleavage fluorescence, 5 h; 350,000 compounds, 0.32% hits; activation, % at 20 µM; AID 504720, 2011; in the data active = activation above about 50%
Target sequence (P0AE70 whole entry, looked up): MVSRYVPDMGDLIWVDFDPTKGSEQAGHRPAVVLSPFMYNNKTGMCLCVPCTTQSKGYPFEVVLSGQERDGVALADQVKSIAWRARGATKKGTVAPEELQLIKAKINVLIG
PfHsp40 rescue: rescue of yeast from PfHsp40 toxicity, primary screen, S. cerevisiae, ATP luminescence; growth rescue, % at 12.5 µM; 340,000 compounds, 0.68% hits; S. cerevisiae expressing PfHsp40, growth rescue; AID 504582, 2011; in the data active = growth rescue above about 28%, passing the limit was not always enough;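 also: yeast W303a lacking pdr1 and pdr3 grown in galactose medium; growth measured after three days at 30 °C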
BJeLR viability: MLPCN primary cell-based screen for lethality selective to Ras in HRASV12 cells; BJeLR (HRASV12) viability, CellTiter-Glo ATP luminescence, 48 h; inhibition, % (concentration not given with the values); 300,000 compounds, 0.17% hits; AID 1554, 2009; in the data active = inhibition above about 50%
Vc quorum ag: inducers of Vibrio cholerae quorum light production without autoinducers, primary screen, BH1578 luxS cqsA deficient, single point; activation, % at 18.7 µM; V. cholerae BH1578 lux reporter, luminescence, 6 h; 350,000 compounds, 0.16% hits; in the data active = activation mostly above about 9.7%, no sharp cut-off
DUSP3 inh: VHR1 phosphatase inhibitors, primary screen, biochemical, absorbance, uHTS; Dual specificity protein phosphatase 3 (Homo sapiens), P51452; AID 1654, 2009; 290,000 compounds, 0.52% hits; inhibition, % at 13.3 µM; recombinant VHR phosphatase, pNPP absorbance; in the data active = inhibition above about 50%
Target sequence (P51452 whole entry, looked up): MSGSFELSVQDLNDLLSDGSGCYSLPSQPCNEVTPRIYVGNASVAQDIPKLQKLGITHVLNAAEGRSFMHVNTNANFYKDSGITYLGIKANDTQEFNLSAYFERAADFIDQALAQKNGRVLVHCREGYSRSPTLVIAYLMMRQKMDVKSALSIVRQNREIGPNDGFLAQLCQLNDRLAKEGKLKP
Large screens that a line does not name were inactive. Only some compounds are listed: those with a hit (about 1.7% of all), similar ones and a draw of the others.

O=C(NCC(=O)N1CCCC(C(F)(F)F)C1)c1cccs1 (configuration not stated)	none (no result: 3CLpro inhibitor, BJeLR viability, DUSP3 inh)
S=C(NCCCc1ccccc1)Nc1ccccc1Cl	PfHsp40 rescue 222.7
O=C(OCc1cn([C@H]2CN(Cc3cccs3)[C@@H](c3ccc(Cl)cc3)C[C@@H]2O)nn1)c1ccccc1	none (no result: 3CLpro inhibitor, PfHsp40 rescue, BJeLR viability, DUSP3 inh)
O=C(NCc1cccnc1)Nc1ccc(Br)cc1	DUSP3 inh 53
Cc1c(C)c2cccnc2c2ncccc12	PfHsp40 rescue 76 (no result: 3CLpro inhibitor, BJeLR viability, DUSP3 inh)
CC1(C(=O)Nc2ccc3c(c2)OCCO3)CCN1C(=O)c1cccc(F)c1 (configuration not stated)	none (no result: 3CLpro inhibitor, MazEF act, PfHsp40 rescue, BJeLR viability, DUSP3 inh)
CC(=O)c1cccc(NC(=O)CCc2nnc3ccc(NCc4ccc5c(c4)OCO5)nn23)c1	DUSP3 inh 57
CCC(C(=O)NCC1CCCO1)N(C(=O)CNS(=O)(=O)c1ccccc1)c1ccc(F)cc1 (configuration not stated)	none
COc1ccc(Cn2c(O)c(/C=N/NC(=O)c3ccccc3O)c(=O)[nH]c2=O)cc1	none
Cc1nc(C(F)(F)F)ccc1C(=O)N1CCCC(C(=O)O)CC1 (configuration not stated)	none (no result: 3CLpro inhibitor, MazEF act, PfHsp40 rescue, BJeLR viability, DUSP3 inh)
COC(=O)c1[nH]c2c(c1C)C(=O)CC(c1cccs1)C2 (configuration not stated)	BJeLR viability 51
Nc1ccc(OCCCc2c(N)nc(N)nc2N)cc1	PfHsp40 rescue 48
Oc1c(CN2CCc3ccccc3C2)cc(Cl)c2cccnc12	PfHsp40 rescue 282, BJeLR viability 65
CCCCN1CC(=O)N2[C@@H]3c4cc(Br)ccc4OC[C@@H]3[C@H](C(=O)OCC)[C@]2(C)C1=O	MazEF act 62 (no result: 3CLpro inhibitor, BJeLR viability, DUSP3 inh)
CCCN(Cc1cc2cccc(C)c2[nH]c1=O)C(=O)c1cccc(OC)c1	PfHsp40 rescue 72 (no result: DUSP3 inh)
COc1ccc(N2CC(C(=O)N[C@@H](C)C(=O)NC3CCCCC3)CC2=O)cc1 (some centres not stated)	none
COc1cccc(-c2sc3ccc(OC)cc3c2-c2ccc(OCCN3CCCC3)cc2)c1	PfHsp40 rescue 40 (no result: 3CLpro inhibitor, BJeLR viability, DUSP3 inh)
O=S1(=O)CCN(c2ccccc2CC(c2c[nH]c3ccccc23)c2c[nH]c3ccccc23)CC1	none (no result: 3CLpro inhibitor, BJeLR viability, DUSP3 inh)
CCN(CC)c1ccc(NC(=O)c2ccc3c(c2)OCO3)cc1	DUSP3 inh 54
Cc1nc2ccc(CN(C)c3ccc(C(=O)N[C@@H](CCC(=O)O)C(=O)O)s3)cc2c(=O)[nH]1	BJeLR viability 72 (no result: 3CLpro inhibitor, MazEF act, PfHsp40 rescue, Vc quorum ag, DUSP3 inh)
COc1ccc(CCn2c(C3CCCCC3)nc3c(c(=O)c4ccccc4n3C)c2=O)cc1OC	PfHsp40 rescue 103.9
COc1ccc(NC(=O)CCCc2nc3ccccc3c(=O)[nH]2)cc1Cl	none (no result: 3CLpro inhibitor, BJeLR viability, DUSP3 inh)
COCCCNC(=O)CSc1nc2cc(S(=O)(=O)N3CCCCC3)ccc2o1	none (no result: 3CLpro inhibitor, DUSP3 inh)
O=C(Oc1cccc2c(OC(=O)N3CCOCC3)cccc12)N1CCOCC1	none
Cc1oc(-c2ccccc2)cc1C(=O)Nc1ccccc1	Vc quorum ag 17
CCOC(=O)N1CCN(Cc2c(F)cccc2Cl)CC1	DUSP3 inh 51
O=C(NC1CCCC1)C(c1cccnc1)N(C(=O)c1csnn1)c1ccccc1Cl (configuration not stated)	none
CCCNC(=O)Cn1c(=O)/c(=C\c2ccc(-c3cccc([N+](=O)[O-])c3)o2)s/c1=C\C(=O)C(C)(C)C	MazEF act 175
CCN1C(=O)/C(=C2/SC(C)=C(C)N2CC)SC1=S	MazEF act 76
Cc1ccc(NC(=O)c2cccc(S(=O)(=O)N(C)C3CCCCC3)c2)nc1	PfHsp40 rescue 49.8 (no result: 3CLpro inhibitor, DUSP3 inh)
O=C(N/N=C/C=C/c1ccccc1[N+](=O)[O-])c1ccncc1	none
CC1CCCCN1C(=O)c1ccc(CS(=O)(=O)Cc2ccccc2)cc1 (configuration not stated)	none
Cc1cccc(NC(=O)/C=C/c2ccc([N+](=O)[O-])s2)c1	BJeLR viability 83
O=C(COC(=O)c1n[nH]c(=O)c2ccccc12)Nc1cccc(S(=O)(=O)N2CCOCC2)c1	none (no result: 3CLpro inhibitor, BJeLR viability, DUSP3 inh)
COc1ccc(CNC(=O)C2CCCN(c3nc4ccccc4o3)C2)c(OC)c1 (configuration not stated)	DUSP3 inh 52.6
O=C(O)C(=Cc1ccncc1)c1cccc2ccccc12	none (no result: 3CLpro inhibitor, PfHsp40 rescue, BJeLR viability, DUSP3 inh)
COc1ccc(N2CCN(C(=O)COC(=O)c3ccc(CSC)o3)CC2)cc1	none (no result: 3CLpro inhibitor, BJeLR viability, DUSP3 inh)
COc1cc(-c2ccc(=O)[nH]n2)ccc1OC(F)F	PfHsp40 rescue 43
C=CCn1c(SCC(=O)N2CCOCC2)nc2sc3c(c2c1=O)CCCC3	none
COc1ccc(-n2cc(-c3ccc(OC)c(OC)c3)[nH]c2=S)cc1	DUSP3 inh 51
CCOc1ccc2nc(N3CCCC(C(=O)NC4CCCC4)C3)sc2c1 (configuration not stated)	DUSP3 inh 53
CC1(C(=O)Nc2nccs2)CCN1C(=O)C1(c2ccccc2)CC1 (configuration not stated)	none (no result: 3CLpro inhibitor, MazEF act, PfHsp40 rescue, BJeLR viability, DUSP3 inh)
CC1CC(C)CN(C(=O)C2CCC(CNc3c(N4CCCCC4)c(=O)c3=O)CC2)C1 (configuration not stated)	PfHsp40 rescue 53.1
CN(C(=O)c1ccc(NC(=O)Cc2ccc(NC(=O)C3CCN(C(=O)C4CC4)CC3)cc2)cc1)C1CCCC1	none (no result: 3CLpro inhibitor, BJeLR viability, DUSP3 inh)
C[C@H](CO)N1C[C@H](C)[C@H](CN(C)Cc2ccc(Oc3ccccc3)cc2)Oc2cc(Br)ccc2S1(=O)=O	none (no result: 3CLpro inhibitor, PfHsp40 rescue, BJeLR viability, DUSP3 inh)
C=CCn1c(=O)/c(=C/c2cc(OC)c(OC)c(OC)c2)s/c1=C(/C#N)c1nc2ccccc2n1C	MazEF act active (no result: Vc quorum ag)
CN(CCCNC(=O)C1CCC(CNS(=O)(=O)c2ccccc2)CC1)Cc1ccccc1 (configuration not stated)	DUSP3 inh 55.5
Cc1ccc(S(=O)(=O)N(CCC(=O)NCC(c2ccccc2)N(C)C)c2ccccc2)cc1 (configuration not stated)	none (no result: 3CLpro inhibitor, BJeLR viability, DUSP3 inh)
COc1ccc(-c2cc3c(=O)n(CC(=O)N4CCCC4)ncn3n2)cc1	none
Cc1ccc2c(c1)[C@H]1[C@H](CO2)[C@H](c2ccccc2)[C@]2(C)C(=O)N(Cc3ccc(Cl)cc3)CC(=O)N12	none (no result: 3CLpro inhibitor, BJeLR viability, DUSP3 inh)
CCCC(=O)Nc1nc2ccc(OCC)cc2s1	none
COC(=O)N/N=C/c1ccc(-c2cc(Cl)ccc2Cl)o1	none
Cc1cc(/C=C2\C(=O)NC(=O)N(c3ccc(Br)cc3)C2=O)c(C)n1-c1cc(C(=O)O)cc(C(=O)O)c1	none
COc1ccc(/C=C/c2c(-c3ccc(OC)cc3)oc3ccc(-c4ccc(OC)cc4)cc23)cc1	none
CCCNS(=O)(=O)c1ccc(CCC(=O)Nc2cc(Cl)ccc2Oc2ccccc2)cc1	none
CCC1=NN(C(=O)c2cccc(Br)c2)C(O)(c2ccc(Br)cc2)C1 (configuration not stated)	PfHsp40 rescue 91
